Screens from PubChem.
Most compounds without a hit are left out; they make up all but 0.57% or so of the library.
ALOX12 inhib – qHTS Assay for Inhibitors of 12-hLO (12-human lipoxygenase). Polyunsaturated fatty acid lipoxygenase ALOX12 (Homo sapiens), P18054. AID 1452, 2008. purified 12-hLO, xylenol orange hydroperoxide absorbance. Potency, µM (series often up to 57.1 µM), without a hit: top-dose activity change, negative = inhibition, actives largely listed as inhibitors. 150,000 compounds, 0.12% hits; further: potency means the concentration at half of the fitted maximal effect; nearly all actives have a fitted effect of over 55% in size
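Hydroperoxide formation by human 12-lipoxygenase from 40 uM arachidonic acid was followed colorimetrically via ferric-xylenol orange complex, using the 573/405 nm absorbance ratio. Enzyme concentration was 150 nM, with 30 min reaction at room temperature.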
15-hLO-2 inh – qHTS Assay for Inhibitors of 15-hLO-2 (15-human lipoxygenase 2); Polyunsaturated fatty acid lipoxygenase ALOX15B (Homo sapiens), O15296; purified 15hLO-2, xylenol orange hydroperoxide absorbance; Potency, µM (titrated, usually from 57.1 µM), for the others: top-dose activity change, negative = inhibition, hits mostly inhibitors; 110,000 compounds, 0.56% hits; further: potency means the concentration at half of the fitted maximal effect; nearly all actives have a fitted effect of over 60% in size
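Purified human 15hLO-2 (50 nM final) preincubated with compounds 15 min at room temperature in 25 mM Hepes pH 7.5, 0.01% Triton X-100, then 45 uM arachidonic acid added for 90 min; hydroperoxide detected via ferrous/xylenol orange, 573/405 nm absorbance ratio.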
IMPase Li cell – qHTS Assay for Identifying the Cell-Membrane Permeable IMPase Inhibitors: Potentiation with Lithium; 210,000 compounds, 0.35% hits; Potency, µM (highest dose often 59.4 µM), for inactives: at the top dose activity, negative = IMPase inhibition, usual class: inhibitors; CHO-M1 cells, IP1 TR-FRET (IP-One), carbachol + lithium; AID 1457, 2008;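 further: IP1 builds up when IMPase is blocked and the TR-FRET signal falls; potency means the concentration at half of the fitted maximal effect; plate controls were basal vehicle for no effect and high inhibitor control for full effect; nearly all actives have a fitted effect of over 50% in size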
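Steps: plate 2000 CHO-M1 cells per well and culture 16–30 h; add compound and lithium; incubate 30 min, 37C; add d2-IP1 tracer and Eu cryptate anti-IP1 antibody in lysis buffer; read after 10 min at room temperature.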
IMPase cell inh – qHTS Assay for Identifying the Cell-Membrane Permeable IMPase Inhibitors | Inositol monophosphatase 1 (Rattus norvegicus), P97697 | CHO-M1 cells, IP1 accumulation, HTRF TR-FRET ratio | 120,000 tested, under 10 active | inhibition (IP1 accumulation), % at 46.1 µM; active means well fitted curve in the direction sought with a large enough effect in the signal ratio, not every such curve was filed as active; inconclusive means small, poorly fitted or top-dose-only effect, or a change in a side signal; inactive means no such curve, though single readings can be large or run the other way; the % refers to the signal ratio;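 further: cells stimulated with carbachol in lithium chloride buffer; plate controls were DMSO basal wells for no effect and reference inhibitor wells for full effect; higher means more IMPase inhibition seen as more IP1 and lower FRET ratio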
Target sequence (P97697 whole entry, looked up): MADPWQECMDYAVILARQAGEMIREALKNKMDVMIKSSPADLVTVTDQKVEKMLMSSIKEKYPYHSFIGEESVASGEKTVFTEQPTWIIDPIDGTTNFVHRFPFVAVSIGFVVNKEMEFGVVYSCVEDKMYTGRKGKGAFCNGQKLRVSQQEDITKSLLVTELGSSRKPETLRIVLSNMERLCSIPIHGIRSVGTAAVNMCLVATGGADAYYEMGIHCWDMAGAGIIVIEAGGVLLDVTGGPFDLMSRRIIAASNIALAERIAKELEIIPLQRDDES
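CHO-M1 cells (CHO stably expressing M1 receptor), compound up to 46 uM final, stimulated with carbachol (50 uM as added) in buffer with 50mM LiCl, pH 7.4, 30 min at 37C. Cytosolic IP1 read by TR-FRET; AC50 from Hill fits.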
The depositor's hits bear a star; ? = inconclusive; nt = not tested or not shown; [ ] = dose if it differs, or a comment. Unless noted, the call rests on the fitted dose curve; in most records, active means well fitted curve in the direction sought with a large enough effect; inconclusive means small, poorly fitted or top-dose-only effect, or another doubt; inactive means no such curve, though single readings can be large; an effect the other way counts as inactive or inconclusive. Unless noted, on the % scale 0 is the no-effect control and ±100 the full control effect.

SMILES	ALOX12 inhib	15-hLO-2 inh	IMPase Li cell	IMPase cell inh
CC(=O)c1sc(NC(=O)COc2ccccc2)nc1C	nt	nt	10µM*	nt
N#Cc1c(-c2ccco2)c2c([nH]c1=S)CCCC2	0%	-29%	-23%	-15
CCCc1nc(SCC(=O)NNC(=O)C2CCCCC2)c2ccccc2n1	5%	-26%	?	-7
C=CCn1c(=NC(=O)c2sc3ccccc3c2Cl)sc2cc(S(N)(=O)=O)ccc21	-3%	nt	10µM*	nt
COc1ccc(-n2cc(-c3ccc(OC)c(OC)c3)[nH]c2=S)cc1	nt	nt	-4%	nt
Cc1ccc(Sc2ccc(NC(=O)c3ccc(S(C)(=O)=O)cc3Cl)cc2)cc1	4%	nt	14µM*	?
COC(=O)/C=C/c1cc(O)ccc1O	nt	nt	9%	nt
Cc1ccc(NS(=O)(=O)c2cc(C(=O)O)ccc2Cl)cc1C	-1%	nt	nt	nt
COc1cccc(Cn2nnc(C(=O)Nc3cc(C)ccc3OC)c2N)c1	-7%	-1%	25µM*	10
COC(=O)C1=C(C(=O)OC)[C@@H]2N(C)c3ccc(OC)cc3[C@@]23C[C@@H](C(=O)OC)N(S(=O)(=O)c2cccs2)C3=N1	-1%[11.4 µM]	nt	1%	nt
COc1ccc(/C(O)=C2\C(=O)C(=O)N(c3cc(C)on3)C2c2ccccc2OC)cc1 (stereo unspecified)	-6%	15%	6.3µM*	-29
CCCCc1nc2c(c3c1C[C@H](C)OC3)CN(C(=O)Cc1cccs1)CC2	0%[11.4 µM]	nt	5%	nt
Cc1ccc(C)c(NS(=O)(=O)c2cc(C(=O)O)ccc2Cl)c1	-1%	nt	nt	nt
N[C@H](Cc1cccc(-c2ccccc2CP(=O)(O)O)c1)C(=O)O	-4%	7%	nt	-1
O=C(O)c1cccc(SSc2cccc(C(=O)O)c2)c1	-6%[11.4 µM]	10%[11.4 µM]	5%	nt
CCCCc1nc2c(c3c1C[C@H](C)OC3)CN(S(=O)(=O)c1ccc(C#N)cc1)CC2	0%[11.4 µM]	nt	9%	nt
COC(=O)c1sc(N2C(=O)C(O)=C(C(=O)c3ccc(C)o3)C2c2ccc(F)cc2)nc1C (stereo unspecified)	-6%	?	7.9µM*	?
Cc1ccc(CNC(=O)CC2Nc3c4ccccc4nc(=S)n3C2=O)cc1 (stereo unspecified)	nt	nt	5.6µM*	nt
COc1cc2c(C)nc3c(c(C)nn3-c3ccccc3)c2cc1OC	nt	nt	11µM*	nt
COc1ccc(OCC(=O)Nc2cc(-c3nn(C)c(=O)c4ccccc34)ccc2OC)cc1	-9%	-13%	7.9µM*	8
CN(C)CCCNC(=O)c1ccc(Cc2nc3ccccc3[nH]2)cc1	-1%	nt	nt	nt
COCCCN1C(=O)C(O)=C(C(=O)c2ccc(C)o2)C1c1cccc(Br)c1 (stereo unspecified)	-7%	53%	10µM*	?
CC(=O)[C@]1(O)CC[C@@H]2[C@H]3C[C@@H](C)C4=CC(=O)CC[C@@]4(C)[C@H]3[C@@H](O)C[C@]21C	-2%[11.4 µM]	-3%[11.4 µM]	nt	nt
Cc1cc(SCC(=O)Nc2ccc(Cl)cc2)nc2ccccc12	nt	nt	nt	5
